Compound activity as filed in PubChem BioAssay.
CYP2C9 activ = CYP2C9 (human) activation; P11712; recombinant CYP2C9, luciferin-H conversion, luminescence; active compounds read high; factor 1 = untreated enzyme, 0 = blocked; activation factor at 5 µM; actives 1.4% (n = 96,000);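 active means activation factor of 2 or more for CYP2C9 at a 5 µM dose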;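 further: 0 = sulfaphenazole-blocked wells and 1 = vehicle-only wells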
CYP2C19 inhib = inhibitors of human CYP2C19; CYP2C19 Supersomes, luciferin-H EGE luminescence, 30 min; inhibition, % at 5 µM; actives 21% (n = 96,000); AID 778;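 active means CYP2C19 inhibition above a set limit at 5 µM in the primary screen, cut at about 50% in these data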;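 further: plate controls were negative control wells for no effect and 2.5 mM tranylcypromine positive control for full effect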
Target sequence (P33261 whole entry, looked up): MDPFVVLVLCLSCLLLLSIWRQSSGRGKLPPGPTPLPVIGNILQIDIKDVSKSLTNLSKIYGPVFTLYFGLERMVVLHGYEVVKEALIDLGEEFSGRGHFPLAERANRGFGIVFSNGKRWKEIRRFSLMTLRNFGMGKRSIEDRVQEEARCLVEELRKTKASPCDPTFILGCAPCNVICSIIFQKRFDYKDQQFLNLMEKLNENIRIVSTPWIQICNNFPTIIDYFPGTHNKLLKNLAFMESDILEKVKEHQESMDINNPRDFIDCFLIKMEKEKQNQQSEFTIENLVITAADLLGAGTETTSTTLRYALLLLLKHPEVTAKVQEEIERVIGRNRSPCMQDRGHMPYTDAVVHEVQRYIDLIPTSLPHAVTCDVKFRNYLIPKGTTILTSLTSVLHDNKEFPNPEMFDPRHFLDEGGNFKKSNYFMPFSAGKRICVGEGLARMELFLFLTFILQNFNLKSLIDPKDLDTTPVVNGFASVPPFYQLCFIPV
EphB4 ephrin blk = EphB4-ephrin-B2 interaction antagonism. EphB4 LBD / TNYL-RAW-Alexa532 peptide, fluorescence polarization. inhibition, % at 7 µM. actives 0.15% (n = 97,000);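 active means inhibition above the screen-wide mean inhibition plus 3 SD, cut at about 15% in these data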;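 further: 0% = DMSO wells and 100% = excess unlabeled TNYL-RAW peptide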
CYP2C19 act = increases human CYP2C19 enzyme activity; P33261; recombinant CYP2C19, luciferin-H EGE luminescence; active compounds read high; 0 = fully inhibited enzyme, 1 = untreated enzyme; activation factor at 5 µM; 96,000 tested, under 10 active;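 active means activation factor of at least 2 at 5 µM in the primary screen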;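 further: 0 = wells with 2.5 mM tranylcypromine and 1 = vehicle-only wells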
CYP2C9 inh = inhibitors of human CYP2C9; P11712; CYP2C9 Supersomes, luciferin-H conversion, luminescence; inhibition, % at 5 µM; actives 20% (n = 96,000);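 active means blocking of liver enzyme CYP2C9 beyond about 50% at 5 µM, limit read from the data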
Numbers without * were called inactive; x = no result given. Compounds with a hit are over-represented: about 27% of the library has one in this group of screens.

SMILES	CYP2C9 activ	CYP2C19 inhib	EphB4 ephrin blk	CYP2C19 act	CYP2C9 inh
O=C(c1ccc2c3c(cccc13)CC2)N1CCOCC1	2.1*	34	-4	0.7	-112
COc1cccc(C(=O)N2CCN(c3ncccn3)CC2)c1	0.7	70*	-5	0.3	32
O=C(NCCN1CCOCC1)c1ccccc1-c1ccccc1	0.9	15	-1	0.9	14
CCOC(=O)C1=C(c2ccccc2)NC(SCC(=O)Nc2cccc(C)c2)=C(C#N)C1c1ccco1 (stereo not given)	0.1	60*	-13	0.4	92*
C=CCn1c(COc2ccc3c(c2)CCCC3)nnc1SCC(=O)Nc1cccc(SC)c1	0.5	29	0	0.7	51*
O=C1c2ccccc2C(=O)N1CCSc1ccccc1	0.8	52*	5	0.5	22
Cc1ccc2[nH]c(=O)c(C(c3nnnn3Cc3ccccc3)N3CCc4ccccc43)cc2c1 (stereo not given)	0.9	17	1	0.8	11
O=S(=O)(c1ccc(F)cc1)N1CC2CCCN2c2ccc(C(F)(F)F)cc21 (stereo not given)	0.5	48	0	0.5	47
O=C(O)c1ccccc1NS(=O)(=O)c1ccc2c3c(cccc13)C(=O)N2	0	21	x	0.8	97*
CCCCNC(=O)CS(=O)Cc1nc(-c2cccc(Cl)c2)oc1C (stereo not given)	0.4	45	2	0.6	62*
O=C(CSc1ccsc1[N+](=O)[O-])NCCc1ccccc1	0.4	22	-3	0.8	55*
COC(=O)c1ccccc1NC(=O)CN1CCOCC1	0.9	14	-6	0.9	7
Fc1ccc(CSc2nnc(-c3cccs3)o2)cc1	0.3	78*	2	0.2	72*
Cc1ccccc1-c1nc(CS(=O)CC(=O)NCc2ccccc2)c(C)o1 (stereo not given)	0.2	78*	-5	0.2	76*
CCc1cc(OCCCSc2nc(C)cc(=O)[nH]2)ccc1Cl	0.9	70*	4	0.3	9
CC1(C(=O)Nc2nnc(SCc3ccccc3)s2)Cc2ccccc2C(=O)O1 (stereo not given)	0.2	15	-4	0.9	79*
CNC(=O)CCC(=O)Nc1ccc(C(=O)OC)cc1	1.1	-6	3	1.1	-6
CN(C)CCN1C(=O)C(=O)/C(=C(/O)c2ccc(S(=O)(=O)N3CCOCC3)cc2)C1c1ccccc1 (stereo not given)	1.2	0	x	1	-18
COc1ccc(-c2nc(N)ncc2Oc2ccccc2Br)c(O)c1	0.6	48	0	0.5	42
COc1ccc(C2=Nn3c(nnc3-c3ccco3)SC2)cc1	0.4	56*	-3	0.4	64*
Cc1cc(C)cc(N(CC(=O)NC2CCCCC2)C(=O)CCC(=O)Nc2cc(C)ccn2)c1	0.5	46	x	0.5	46
Cc1[nH]c(=S)[nH]c(=O)c1Cc1ccccc1	1.1	13	-3	0.9	-14
Cc1n[nH]c(C)c1N1C(=O)c2cccc3c(N4CCCCCC4)ccc(c23)C1=O	0	83*	4	0.2	97*
CC1CCCN(C(=O)c2ccc(S(=O)(=O)N3CCC(c4nc5ccccc5s4)CC3)cc2)C1 (stereo not given)	x	x	2	x	x
CCN(CC)C(=O)c1sc(NC(=O)C(Sc2ccccc2)c2ccccc2)c(C(=O)OC(C)C)c1C (stereo not given)	0.2	21	-4	0.8	84*
SMILES	CYP2C9 activ	CYP2C19 inhib	EphB4 ephrin blk	CYP2C19 act	CYP2C9 inh
CCOc1cccc2cc(C(=O)N3CCc4ccccc4C3)c(=O)oc12	2.5*	68*	-1	0.3	-146
CN(C(=O)N1CCN(c2ccccn2)CC1)c1ccccc1	0.7	43	15*	0.6	34
COc1cc(NC(=O)c2cc3nc(C4CC4)cc(C(F)(F)F)n3n2)c(OC)cc1Cl	0.7	14	2	0.9	33
CCCCCOC(=O)Cn1c(SCC(=O)Nc2ccccc2)nc2c1c(=O)[nH]c(=O)n2C	0.8	24	0	0.8	22
CC(C)Oc1cccc(C(=O)Nc2ccc(CN3CCOCC3)cc2)c1	0.9	14	-1	0.9	12
COc1cccc(OC)c1OCCOCCn1cnc2ccccc2c1=O	0.8	77*	2	0.2	21
Cc1c(NC(=O)C2CCN(S(=O)(=O)c3ccc(Cl)cc3)CC2)c(=O)n(-c2ccccc2)n1C	0.7	-7	2	1.1	26
COc1ccc(N=c2ssnc2Cl)cc1	x	x	-8	x	x
Cc1ccc(CNc2ccc(N3CCOCC3)cc2)s1	0.8	65*	10	0.4	18
O=C(NCc1cccs1)c1ccc(Cl)s1	0.9	54*	5	0.5	6
Cc1ccc(C(=O)CSc2nnc(-c3ccco3)n2Cc2ccccc2)cc1	0.4	58*	1	0.4	62*
COc1ccc(OC)c(C(O)c2coc3ccc(O)c(CN(C)C)c23)c1 (stereo not given)	0.8	35	-2	0.7	20
CC(=O)OCc1c(COC(C)=O)[n+](=O)c2ccccc2n1[O-]	0.9	9	1	0.9	6
COc1cccc(NC(=O)C(=O)N/N=C/c2cc(C)n(-c3ccc(Cl)c(Cl)c3)c2C)c1	0.7	57*	-6	0.4	30
Cc1ccc(NC2=NCC(=O)N2c2ccc3c(c2)OCCO3)c(C)c1	x	x	14	x	x
CCN(CC)S(=O)(=O)c1ccc(NC(=O)C(C)N(c2ccc(OC)cc2)S(C)(=O)=O)cc1 (stereo not given)	0.4	7	1	0.9	56*
O=C(NCC1CCCO1)c1onc(CSc2ccccc2)c1C(=O)O (stereo not given)	1	14	0	0.9	1
Cc1ccc(N2CC(C(=O)NCCCn3ccnc3)CC2=O)cc1 (stereo not given)	0.2	85*	0	0.1	76*
COc1ccnc(N2CCN(c3cccc(C(F)(F)F)c3)CC2)c1C#N	0.9	-9	2	1.1	11
Cc1c(C(=O)N2CCN(c3ccccc3F)CC2)sc2nc(-c3ccccc3)cn12	1	0	4	1	4
Cc1cc2cc(CNC(=O)c3cc4ccccc4o3)ccc2n1C	0.8	22	2	0.8	24
COc1cc(-c2cc(C(=O)O)c3cc4c(cc3n2)OCCO4)cc(OC)c1OC	1.4	-36	2	1.4	-37
CCOC(=O)C1CCN(C(=O)c2ccc(SC)cc2OC)CC1	1.4	99*	0	0	-38
COc1cc(NC(=O)c2ccc(NS(=O)(=O)c3c(C)noc3C)cc2)cc(OC)c1	0.5	14	9	0.9	47
Cc1ccc(NC(=O)C2CCN(S(=O)(=O)c3cccs3)CC2)cc1C	1	0	-6	1	-4
CC1(C)OC(=O)N(c2ccccn2)C1(C)O (stereo not given)	x	x	9	x	x
ONC(=Nc1ccc(Cl)cc1)c1ccccc1	0.8	91*	1	0.1	24
